{"source": "the supplement of paper PMC3334620", "note": "Over roughly 33,000 sequences, “E-score (-0.5 to 0.5)” has its median near -0.056; the highest 2% begin near 0.38. For the sample, the highest values were picked, then their nearest neighbours and some sequences at random.", "data": [{"target": "Stb4 (UniProt P50104)", "sequence (P50104 whole entry, the tested form may be a part)": "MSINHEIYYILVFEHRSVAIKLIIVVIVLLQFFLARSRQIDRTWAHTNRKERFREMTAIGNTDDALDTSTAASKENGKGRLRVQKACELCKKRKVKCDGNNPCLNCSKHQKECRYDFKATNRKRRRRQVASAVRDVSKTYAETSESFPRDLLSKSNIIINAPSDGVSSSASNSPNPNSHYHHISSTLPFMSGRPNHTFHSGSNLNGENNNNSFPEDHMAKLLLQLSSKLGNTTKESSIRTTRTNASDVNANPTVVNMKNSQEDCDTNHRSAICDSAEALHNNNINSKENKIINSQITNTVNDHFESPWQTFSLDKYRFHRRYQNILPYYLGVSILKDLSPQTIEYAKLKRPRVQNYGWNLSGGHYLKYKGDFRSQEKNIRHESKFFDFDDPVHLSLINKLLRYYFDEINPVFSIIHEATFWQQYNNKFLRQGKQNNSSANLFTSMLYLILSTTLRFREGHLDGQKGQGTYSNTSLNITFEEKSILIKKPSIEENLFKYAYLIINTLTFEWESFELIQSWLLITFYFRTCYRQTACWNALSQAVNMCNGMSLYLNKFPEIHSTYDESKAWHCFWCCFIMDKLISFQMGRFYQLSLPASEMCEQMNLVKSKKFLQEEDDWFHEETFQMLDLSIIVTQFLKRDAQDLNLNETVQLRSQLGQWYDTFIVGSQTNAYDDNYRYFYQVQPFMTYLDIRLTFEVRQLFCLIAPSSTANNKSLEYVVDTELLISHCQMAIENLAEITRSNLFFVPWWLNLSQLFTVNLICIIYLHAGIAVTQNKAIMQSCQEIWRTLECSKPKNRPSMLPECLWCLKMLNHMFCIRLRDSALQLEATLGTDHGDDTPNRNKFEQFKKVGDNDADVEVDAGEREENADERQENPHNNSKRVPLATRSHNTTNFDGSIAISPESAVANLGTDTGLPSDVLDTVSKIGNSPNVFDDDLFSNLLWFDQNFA", "test": "PBM E-score (8-mer binding enrichment) (E-score (-0.5 to 0.5)); higher = stronger / more preferred TF binding", "conditions": "protein concentration: 200 nM; construct: GST-DNA-binding domain", "how_it_was_run": "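Bound GST-tagged yeast transcription factors, applied at about 100-200 nM to double-stranded universal all-10-mer Agilent arrays, were detected with fluorescent anti-GST. Scans were normalised with masliner. A modified Wilcoxon-Mann-Whitney statistic, the E-score, was assigned to each ungapped eight-base word pooled with its reverse complement by the Universal PBM Analysis Suite.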", "values": [{"sequence": "AGGAACGA", "PBM E-score": 0.0238}, {"sequence": "AGACCCGC", "PBM E-score": 0.174}, {"sequence": "ATGTTCGA", "PBM E-score": -0.112}, {"sequence": "ATAACCGC", "PBM E-score": 0.0841}, {"sequence": "ATGAGATC", "PBM E-score": -0.124}, {"sequence": "TAGGAAGA", "PBM E-score": -0.21}, {"sequence": "AGGGCCGA", "PBM E-score": 0.232}, {"sequence": "GTTCGGCA", "PBM E-score": 0.418}, {"sequence": "GAGCCGCA", "PBM E-score": 0.0237}, {"sequence": "GACGCGAC", "PBM E-score": -0.068}, {"sequence": "AGAGTGTA", "PBM E-score": -0.094}, {"sequence": "GTGTCGTA", "PBM E-score": -0.0741}, {"sequence": "GACTCGGA", "PBM E-score": 0.451}, {"sequence": "CAAATGCG", "PBM E-score": -0.127}, {"sequence": "CAACCATA", "PBM E-score": -0.251}, {"sequence": "GACCGCTA", "PBM E-score": 0.0181}, {"sequence": "GATCCCGC", "PBM E-score": 0.225}, {"sequence": "ATGGTTTG", "PBM E-score": 0.117}, {"sequence": "GTCGCTCA", "PBM E-score": -0.129}, {"sequence": "GATCCAAC", "PBM E-score": 0.104}, {"sequence": "ACCCTCGC", "PBM E-score": -0.131}, {"sequence": "CAATAGGG", "PBM E-score": -0.163}, {"sequence": "GCCGCCGA", "PBM E-score": 0.331}, {"sequence": "GGCAGGCA", "PBM E-score": 0.0342}, {"sequence": "ACACTGAG", "PBM E-score": -0.128}, {"sequence": "GGAGCGGA", "PBM E-score": 0.26}, {"sequence": "ATCTCGCA", "PBM E-score": -0.035}, {"sequence": "AATCTCGG", "PBM E-score": 0.434}, {"sequence": "AAATTGTG", "PBM E-score": -0.295}, {"sequence": "ACAGATTG", "PBM E-score": -0.0283}, {"sequence": "ATCGAACC", "PBM E-score": 0.089}, {"sequence": "AGTTCACA", "PBM E-score": -0.153}, {"sequence": "CTTAGAAC", "PBM E-score": -0.0637}, {"sequence": "ACGAGGGC", "PBM E-score": -0.0578}, {"sequence": "GACCACGA", "PBM E-score": -0.259}, {"sequence": "CGTAAACA", "PBM E-score": 0.055}, {"sequence": "CAAAATGC", "PBM E-score": -0.121}, {"sequence": "AAAGCGTC", "PBM E-score": -0.194}, {"sequence": "CTGAACCA", "PBM E-score": -0.197}, {"sequence": "CTCTCGAA", "PBM E-score": -0.356}, {"sequence": "TAGGATAA", "PBM E-score": -0.0915}, {"sequence": "CTCCGTGC", "PBM E-score": 0.217}, {"sequence": "CCGAACCA", "PBM E-score": "0.356"}, {"sequence": "CTGAGCTC", "PBM E-score": -0.172}, {"sequence": "CATATCCA", "PBM E-score": -0.178}, {"sequence": "GTCATTTA", "PBM E-score": -0.171}, {"sequence": "GGGATCAC", "PBM E-score": -0.0541}, {"sequence": "CTTAAAAA", "PBM E-score": -0.232}, {"sequence": "GCCGGACC", "PBM E-score": 0.196}, {"sequence": "CGGATGTA", "PBM E-score": 0.443}, {"sequence": "AGCGATAT", "PBM E-score": -0.172}, {"sequence": "AGACGAAG", "PBM E-score": -0.0901}, {"sequence": "ACATATAA", "PBM E-score": -0.0928}, {"sequence": "AGTTTGAG", "PBM E-score": -0.092}, {"sequence": "ACGAAATC", "PBM E-score": -0.0845}, {"sequence": "ACGTTTTC", "PBM E-score": 0.0722}, {"sequence": "CAATGCCA", "PBM E-score": -0.241}, {"sequence": "ATTTTCGG", "PBM E-score": 0.423}, {"sequence": "CCATTCCG", "PBM E-score": 0.35}, {"sequence": "AAATCCGG", "PBM E-score": 0.332}, {"sequence": "ATTCGGAG", "PBM E-score": 0.324}, {"sequence": "AGCCGGAG", "PBM E-score": 0.379}, {"sequence": "GACCGAGA", "PBM E-score": 0.339}, {"sequence": "GGGTCGGA", "PBM E-score": 0.392}, {"sequence": "ACGAGCAA", "PBM E-score": -0.0941}, {"sequence": "AGGAACGC", "PBM E-score": -0.097}, {"sequence": "AGAACTTG", "PBM E-score": -0.161}, {"sequence": "TCTAAAAA", "PBM E-score": 0.0389}, {"sequence": "ATTAACCG", "PBM E-score": 0.413}, {"sequence": "ACGAGCGC", "PBM E-score": -0.0806}, {"sequence": "GACCCGGA", "PBM E-score": 0.323}, {"sequence": "AACCGTCT", "PBM E-score": 0.00908}, {"sequence": "AATCTCGT", "PBM E-score": -0.0273}, {"sequence": "GATCCCGA", "PBM E-score": 0.417}, {"sequence": "AGGCAGTC", "PBM E-score": -0.144}, {"sequence": "GTATCATA", "PBM E-score": -0.0852}, {"sequence": "ACAGTGCT", "PBM E-score": -0.181}, {"sequence": "GATGCCGC", "PBM E-score": 0.0124}, {"sequence": "CTTCGGAA", "PBM E-score": 0.485}, {"sequence": "CGGTCCCC", "PBM E-score": 0.141}, {"sequence": "GGACCCGA", "PBM E-score": 0.386}, {"sequence": "AGTAAGCG", "PBM E-score": -0.0174}, {"sequence": "TGCGGAAA", "PBM E-score": 0.299}, {"sequence": "CCGGAAAG", "PBM E-score": 0.366}, {"sequence": "ATTTCGGG", "PBM E-score": 0.39}, {"sequence": "AAGGATAG", "PBM E-score": 0.00922}, {"sequence": "TCCGAGAA", "PBM E-score": 0.455}, {"sequence": "CCTCGGGC", "PBM E-score": 0.288}, {"sequence": "AGCCCCTA", "PBM E-score": -0.139}, {"sequence": "CTCAGATC", "PBM E-score": -0.103}, {"sequence": "ACGATCCC", "PBM E-score": 0.192}, {"sequence": "TCTGACCA", "PBM E-score": -0.24}, {"sequence": "CGGAAAAA", "PBM E-score": 0.446}, {"sequence": "TCCGGACA", "PBM E-score": 0.322}, {"sequence": "CCTTCGGC", "PBM E-score": 0.335}, {"sequence": "ATCCGAGA", "PBM E-score": 0.471}, {"sequence": "AATTGAAG", "PBM E-score": -0.06}, {"sequence": "GCTGGCAC", "PBM E-score": -0.224}, {"sequence": "TCACGGAA", "PBM E-score": 0.389}, {"sequence": "ATCCGGGA", "PBM E-score": 0.368}, {"sequence": "GCGGAAGA", "PBM E-score": 0.317}, {"sequence": "ACACGGAA", "PBM E-score": 0.338}, {"sequence": "CTTACCGC", "PBM E-score": 0.119}, {"sequence": "CGGAAATC", "PBM E-score": 0.366}, {"sequence": "AAGTCGGA", "PBM E-score": 0.372}, {"sequence": "GAGGAGGA", "PBM E-score": -0.152}, {"sequence": "CGGGTTTA", "PBM E-score": 0.389}, {"sequence": "AACATCCT", "PBM E-score": -0.0622}, {"sequence": "AATCCGGG", "PBM E-score": 0.306}, {"sequence": "GCCGAGAA", "PBM E-score": 0.406}, {"sequence": "GAGTACCC", "PBM E-score": 0.0867}, {"sequence": "AAAGGAGT", "PBM E-score": 0.0609}, {"sequence": "CCGAATTA", "PBM E-score": 0.363}, {"sequence": "CTGCTAGC", "PBM E-score": -0.23}, {"sequence": "GCGAGAAA", "PBM E-score": -0.00939}, {"sequence": "CCGAAAAG", "PBM E-score": 0.384}, {"sequence": "CAGCATCC", "PBM E-score": 0.121}, {"sequence": "ACGGATGC", "PBM E-score": 0.298}, {"sequence": "ACCGGAAC", "PBM E-score": 0.419}, {"sequence": "GAAGCCCA", "PBM E-score": -0.1}, {"sequence": "AAGGGCAA", "PBM E-score": 0.158}, {"sequence": "AATTTCCC", "PBM E-score": 0.142}, {"sequence": "CGCGAGCG", "PBM E-score": -0.016}, {"sequence": "CTACAGTA", "PBM E-score": -0.139}, {"sequence": "CAGATCTG", "PBM E-score": -0.205}, {"sequence": "TCTCCGAA", "PBM E-score": 0.384}, {"sequence": "AGAGTTAC", "PBM E-score": -0.165}, {"sequence": "ACCGGACA", "PBM E-score": 0.128}, {"sequence": "CTCAGTGC", "PBM E-score": -0.109}, {"sequence": "CACGGGAC", "PBM E-score": 0.214}, {"sequence": "GGGAAAGA", "PBM E-score": -0.0458}, {"sequence": "GCGGAACA", "PBM E-score": 0.335}, {"sequence": "ACTCCTCT", "PBM E-score": -0.061}, {"sequence": "CATTTTGA", "PBM E-score": -0.162}, {"sequence": "ACCCGAAC", "PBM E-score": 0.463}, {"sequence": "GTTCCAAA", "PBM E-score": -0.0427}, {"sequence": "GCGAGCCC", "PBM E-score": -0.0138}, {"sequence": "GACTAGCA", "PBM E-score": -0.114}, {"sequence": "ACGAAACC", "PBM E-score": -0.0179}, {"sequence": "GGCCGGAA", "PBM E-score": 0.371}, {"sequence": "CCCGAGCG", "PBM E-score": 0.43}, {"sequence": "ACCGAGTA", "PBM E-score": 0.321}, {"sequence": "GTACGGGA", "PBM E-score": 0.222}, {"sequence": "GTCGAAAA", "PBM E-score": -0.122}, {"sequence": "TCGGAACA", "PBM E-score": 0.479}, {"sequence": "AGCATACT", "PBM E-score": -0.166}, {"sequence": "GCACGGGA", "PBM E-score": 0.305}, {"sequence": "GTCGAGGA", "PBM E-score": -0.239}, {"sequence": "AAAACTTT", "PBM E-score": 0.0161}, {"sequence": "AGTGCCGC", "PBM E-score": 0.123}, {"sequence": "ACGAGCTC", "PBM E-score": 0.0375}, {"sequence": "CTCGGACA", "PBM E-score": 0.366}, {"sequence": "ACACCCGA", "PBM E-score": 0.445}, {"sequence": "ATTACACA", "PBM E-score": -0.13}, {"sequence": "GGATCCGA", "PBM E-score": 0.459}, {"sequence": "AAGCTCGG", "PBM E-score": 0.439}, {"sequence": "AGCCGGCA", "PBM E-score": 0.316}, {"sequence": "GTACCCAA", "PBM E-score": -0.0334}, {"sequence": "CACGAAGA", "PBM E-score": -0.255}, {"sequence": "GATCGGGC", "PBM E-score": 0.22}, {"sequence": "CGGATCTA", "PBM E-score": 0.391}, {"sequence": "ACGAATAC", "PBM E-score": -0.0867}, {"sequence": "GATTAGCA", "PBM E-score": -0.177}, {"sequence": "TATCGGAA", "PBM E-score": 0.431}, {"sequence": "GTCGTCCA", "PBM E-score": -0.096}, {"sequence": "GACGGGTA", "PBM E-score": 0.267}, {"sequence": "AACTGAAA", "PBM E-score": -0.121}, {"sequence": "CTTTCGGC", "PBM E-score": 0.386}, {"sequence": "GTCAAAAC", "PBM E-score": -0.0364}, {"sequence": "AGCGACCC", "PBM E-score": 0.0831}, {"sequence": "GTCTCGTA", "PBM E-score": -0.115}, {"sequence": "CTCGGCGC", "PBM E-score": 0.383}, {"sequence": "AGCTTCGG", "PBM E-score": 0.395}]}]}
